Counter-ions that a name gives are not always drawn.
Experiments:
Test in all cases: Euclidean distance of Cell Painting phenotypic profile (signed KS, 77 features) to DMSO centroid (dimensionless distance); 5 or 10 uM (library dependent); higher = stronger phenotypic change vs DMSO (phenoactivity)
Conditions in all cases: 48 h
[1] = tested on: 786-O
How it was run: (§1)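 Library compounds were applied at 10 or 5 uM, depending on the library, with 0.1% DMSO final, for 48 h to five cancer lines and a healthy fibroblast line. After staining, cells were imaged confocally at 20X across 9 fields per well, and Harmony extracted 77 features, each scored as a signed Kolmogorov-Smirnov statistic against vehicle wells on the same plate. Phenoactivity is the Euclidean distance between each profile and the median vehicle profile, with profiles first plate-position corrected, correlation-weighted and averaged over replicates at the top dose.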

[2] = tested on: A549
How it was run: as §1

[3] = tested on: DU145
How it was run: as §1

[4] = tested on: FB
How it was run: as §1

[5] = tested on: HEPG2
How it was run: as §1

[6] = tested on: OVCAR4
How it was run: as §1

Compound | Euclidean distance [1] | Euclidean distance [2] | Euclidean distance [3] | Euclidean distance [4] | Euclidean distance [5] | Euclidean distance [6]
O=C(O)c1ccccn1 [Picolinic acid (PCL 016)] | 0.642 | 0.409 | 2.15 | 0.847 | 0.761 | 0.799
COC(=O)[C@@H]1[C@H]2C[C@H]3c4[nH]c5ccccc5c4CCN3C[C@@H]2CC[C@@H]1O [Yohimbine HCl] | 1.79 | 0.764 | 0.901 | 0.844 | 0.549 | 0.758
COCCc1ccc(OCC(O)CNC(C)C)cc1 (stereo not drawn) [Metoprolol Tartrate] | 0.573 | 0.762 | 0.69 | 0.67 | 0.507 | 0.885
CCCNC(C)C(=O)Nc1ccccc1C (stereo not drawn) [Prilocaine] | 1.25 | 0.85 | 0.708 | 1.93 | 0.648 | 0.974
C=C1C(=O)[C@]23[C@H](O)[C@H]1CC[C@H]2[C@@]12CO[C@]3(O)[C@@H](O)[C@@H]1C(C)(C)CC[C@@H]2O [Oridonin] | 1.57 | 1.32 | 1.1 | 1.01 | 1.03 | 1.33
Nc1nccc2c1ncn2C1C=C(CO)C(O)C1O (stereo not drawn) [3-Deazaneplanocin A (DZNeP)] | 2.28 | 1.27 | 1.19 | 2.71 | 1.23 | 1.72
CN1C[C@@H]2C[C@H]1CN2c1cc2c(cc1F)c(=O)c(C(=O)O)cn2C1CC1 [Danofloxacin Mesylate] | 1.72 | 1.87 | 1.14 | 0.963 | 1.05 | 0.974
Cc1ccc(NC(=O)C2(c3ccc4c(c3)OC(F)(F)O4)CC2)nc1-c1cccc(C(=O)O)c1 [VX-809 (Lumacaftor)] | 1.11 | 0.637 | 1.55 | 0.88 | 0.294 | 1.02
CC(C)c1noc(N2CCC(COc3ccc(-c4ccc(S(C)(=O)=O)cc4)nc3)CC2)n1 | 1.17 | 1.53 | 0.872 | 0.701 | 0.585 | 0.984
CCc1oc2ccccc2c1C(=O)c1cc(Br)c(O)c(Br)c1 [Benzbromarone] | 0.882 | 0.749 | 0.48 | 1.01 | 0.723 | 1.14
CC(=O)OC1CC2CCC1(C)C2(C)C (stereo not drawn) [Bornyl acetate] | 1.09 | 0.894 | 1.24 | 1.11 | 0.74 | 1.29
COc1cc2c(cc1OC)CN(CCc1ccc(NC(=O)c3cc(OC)c(OC)cc3NC(=O)c3cnc4ccccc4c3)cc1)CC2 [Tariquidar] | 0.987 | 1.26 | 1 | 1.17 | 0.844 | 1.04
NC(=O)[C@@H]1CCCN1C(=O)[C@H](Cc1c[nH]cn1)NC(=O)[C@@H]1CCC(=O)N1 [Protirelin] | 1.34 | 0.937 | 0.758 | 1.31 | 0.44 | 0.947
C[C@@H]1C/C=C/C=C/C=C/C=C/[C@H](O[C@@H]2O[C@H](C)[C@@H](O)[C@H](N)[C@@H]2O)C[C@@H]2O[C@](O)(C[C@@H](O)C[C@H]3O[C@@H]3/C=C/C(=O)O1)C[C@H](O)[C@H]2C(=O)O [Natamycin] | 1.51 | 0.972 | 1.07 | 1.11 | 1.14 | 1.02
O=C(Nc1ccccc1)Nc1ccc(-c2ccc(C(=O)[C@@H]3CCC[C@H]3C(=O)O)cc2)cc1 | 0.735 | 0.898 | 0.804 | 1.29 | 1.92 | 0.814
CCN[C@H]1C[C@H](C)S(=O)(=O)c2sc(S(N)(=O)=O)cc21 [Dorzolamide HCl] | 1.17 | 0.786 | 1.03 | 1.31 | 1.06 | 1.09
O=c1[nH]cnc2c1ncn2[C@@H]1O[C@H](CO)[C@@H](O)[C@H]1O [Inosine] | 1.3 | 0.799 | 0.639 | 0.936 | 0.417 | 1.3
Cn1c(=O)c2c(ncn2CC2OCCO2)n(C)c1=O [Doxofylline] | 1.15 | 0.81 | 0.772 | 0.965 | 0.408 | 1.15
Fc1ccc(C(c2ccc(F)cc2)N2CCN(C/C=C/c3ccccc3)CC2)cc1 [Flunarizine 2HCl] | 0.978 | 1.16 | 1.34 | 0.938 | 2.13 | 1.24
CC1(C)Cc2c(-c3ccccc3)c(-c3ccc(Cl)cc3)c(CC(=O)O)n2C1 [Licofelone] | 0.977 | 1.12 | 1.32 | 1.22 | 0.815 | 1.41
Cc1cc(O)c(C(=O)N[C@@H](C(=O)N[C@@H]2C(=O)N3C(C(=O)O)=C(CSc4nnnn4C)CS[C@H]23)c2ccc(O)cc2)cn1 [Cefpiramide sodium] | 0.849 | 1.35 | 1.94 | 1.17 | 0.51 | 0.977
COc1ccnc2[nH]cc(C(=O)C(=O)N3CCN(C(=O)c4ccccc4)C[C@H]3C)c12 | 0.998 | 1.1 | 0.533 | 0.737 | 0.554 | 1.47
Cc1csc(-c2nnc(Nc3ccc(Oc4ncccc4-c4ccnc(N)n4)cc3)c3ccccc23)c1 | 3.06 | 3.22 | 2.83 | 2.44 | 2.61 | 3.01
CCCc1nc2c(C)cc(-c3nc4ccccc4n3C)cc2n1Cc1ccc(-c2ccccc2C(=O)O)cc1 [Telmisartan] | 1.83 | 0.747 | 1.03 | 1.03 | 1.95 | 1.02

Compound | Euclidean distance [1] | Euclidean distance [2] | Euclidean distance [3] | Euclidean distance [4] | Euclidean distance [5] | Euclidean distance [6]
CCc1ccc(N(CC(C)C)S(=O)(=O)c2ccc(OCC3CCOCC3)c(CO)c2)cc1 | 1.56 | 1.56 | 1.9 | 1.05 | 0.857 | 1.66
OCCN1C[C@H](O)[C@@H](O)[C@H](O)[C@H]1CO [Miglitol] | 1.4 | 0.649 | 1.16 | 0.979 | 0.675 | 1.27
Cc1ccccc1-c1cc(N2CCN(C)CC2)ncc1N(C)C(=O)C(C)(C)c1cc(C(F)(F)F)cc(C(F)(F)F)c1 [Netupitant] | 1.35 | 0.761 | 0.595 | 0.999 | 1.23 | 1.4
CN[C@@H](C)C(=O)N[C@H]1CN(C(=O)CC(C)C)CC[C@H]2CC[C@@H](C(=O)NC(c3ccccc3)c3ccccc3)N2C1=O | 1.44 | 1.35 | 0.871 | 0.766 | 0.91 | 1.24
CCC[C@@H]1C[C@@H](C(=O)N[C@@H]([C@H]2O[C@H](SC)[C@H](O)[C@@H](O)[C@H]2O)[C@@H](C)O)N(C)C1 [Lincomycin Hydrochloride Monohydrate] | 0.425 | 0.311 | 0.923 | 0.981 | 0.275 | 1.41
O=c1c(-c2ccc(O)cc2)coc2cc(O)ccc12 [Daidzein] | 0.746 | 0.736 | 0.716 | 0.782 | 0.606 | 1.13
CO[C@@H](C)Cn1c(=O)n(C)c2cnc3ccc(-c4cncc(C(C)(C)O)c4)cc3c21 | 3.52 | 4.06 | 2.18 | 4.79 | 2.61 | 3.29
COc1cc(/C=C/C(=O)O)ccc1O [Ferulic Acid] | 0.857 | 0.966 | 0.806 | 0.925 | 0.541 | 1.73
NC(=O)Nc1sc(-c2ccc(F)cc2)cc1C(N)=O | 1.85 | 1.8 | 2.12 | 3.25 | 0.991 | 1
N#Cc1cc(-c2n[nH]c(-c3ccncc3)n2)ccn1 [Topiroxostat] | 1.19 | 1.05 | 1.49 | 1.16 | 0.521 | 1.32
CC1(C)S[C@@H]2[C@H](NC(=O)[C@H](N)c3ccccc3)C(=O)N2[C@H]1C(=O)O [Ampicillin Trihydrate] | 1.3 | 1.2 | 0.921 | 0.762 | 0.667 | 1.53
CO/N=C(\C(=O)N[C@@H]1C(=O)N2C(C(=O)O)=C(CSc3nnnn3C)CS[C@H]12)c1csc(N)n1 [Cefmenoxime hydrochloride] | 0.657 | 0.643 | 1.22 | 0.686 | 0.775 | 0.594
CCOC(=O)Nc1ccc(NCc2ccc(F)cc2)nc1N [Flupirtine maleate] | 1.54 | 3.24 | 1.53 | 1.25 | 0.854 | 1.37
CC(C)(CO)c1cc2cc(NC(=O)C3(c4ccc5c(c4)OC(F)(F)O5)CC3)c(F)cc2n1C[C@@H](O)CO | 1.47 | 1.89 | 1.24 | 2.93 | 0.904 | 2.17
CN(C)C(=O)c1cc2cnc(Nc3ccc(N4CCNCC4)cn3)nc2n1C1CCCC1 | 2.35 | 1.67 | 1.46 | 3.9 | 1.9 | 1.81
OCCn1cc(-c2ccc3c(c2)CC/C3=N\O)c(-c2ccncc2)n1 | 1.79 | 0.879 | 1.22 | 1.93 | 0.823 | 1.88
Cc1c(-c2ccnn2C)cc(C(=O)NCc2ccc(S(C)(=O)=O)cn2)c(=O)n1-c1cccc(C(F)(F)F)c1 [Alvelestat (AZD9668)] | 1.01 | 1.73 | 1.04 | 1.06 | 0.869 | 0.81
CN(C)/N=N/c1[nH]cnc1C(N)=O [Dacarbazine] | 1.42 | 0.981 | 1.94 | 1.25 | 2.73 | 0.871
COc1cc(N)c(Cl)cc1C(=O)NC1CCN(Cc2ccccc2)CC1 [Clebopride (malate)] | 1.13 | 0.613 | 1.21 | 1.12 | 0.547 | 0.852
Cc1cc(Cl)ccc1OCCCC(=O)NO [Droxinostat] | 1.32 | 1.68 | 0.991 | 1.3 | 1.07 | 0.782
O=C(c1ccc(F)c(F)c1Nc1ccc(I)cc1F)N1CC(O)([C@@H]2CCCCN2)C1 [Cobimetinib (GDC-0973. RG7420)] | 2.92 | 2.56 | 3.23 | 4.08 | 5.18 | 2.85
Cc1cnc(CNC(=O)c2c(=O)c3ccc(N4CCCN(C)CC4)nc3n3c2sc2ccccc23)cn1 | 2.93 | 3.26 | 2.7 | 3.86 | 2.18 | 3.31
CCN1CCN(C(=O)N[C@@H](C(=O)N[C@@H]2C(=O)N3[C@@H]2SC(C)(C)[C@@H]3C(=O)O)c2ccccc2)C(=O)C1=O [Piperacillin Sodium] | 1.11 | 0.62 | 0.884 | 1.1 | 0.514 | 1.25
CCC(=O)NC[C@@H]1C[C@H]1c1cccc2c1CCO2 [Tasimelteon] | 1.21 | 1.04 | 0.924 | 1.26 | 0.397 | 1.28

From the supplement of paper PMC10127200
